Screening data deposited in PubChem BioAssay by Johns Hopkins Ion Channel Center.
A selection: hits, their analogues and other compounds. The true share with any hit is near 1.6%.
KCNQ2 block: KCNQ2 (rat) channel inhibition. AID 2156. B-score at 10 µM. CHO-K1 KCNQ2, FluxOR thallium flux, 20 min; stronger effect = lower value. hit rate 1.1% among 310,000;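 active means fluorescence ratio B-score at most minus 3 library SDs, with starting brightness B-score within 2 library SDs, cut at about -5.5 in these data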
Target sequence (O88943 whole entry, looked up): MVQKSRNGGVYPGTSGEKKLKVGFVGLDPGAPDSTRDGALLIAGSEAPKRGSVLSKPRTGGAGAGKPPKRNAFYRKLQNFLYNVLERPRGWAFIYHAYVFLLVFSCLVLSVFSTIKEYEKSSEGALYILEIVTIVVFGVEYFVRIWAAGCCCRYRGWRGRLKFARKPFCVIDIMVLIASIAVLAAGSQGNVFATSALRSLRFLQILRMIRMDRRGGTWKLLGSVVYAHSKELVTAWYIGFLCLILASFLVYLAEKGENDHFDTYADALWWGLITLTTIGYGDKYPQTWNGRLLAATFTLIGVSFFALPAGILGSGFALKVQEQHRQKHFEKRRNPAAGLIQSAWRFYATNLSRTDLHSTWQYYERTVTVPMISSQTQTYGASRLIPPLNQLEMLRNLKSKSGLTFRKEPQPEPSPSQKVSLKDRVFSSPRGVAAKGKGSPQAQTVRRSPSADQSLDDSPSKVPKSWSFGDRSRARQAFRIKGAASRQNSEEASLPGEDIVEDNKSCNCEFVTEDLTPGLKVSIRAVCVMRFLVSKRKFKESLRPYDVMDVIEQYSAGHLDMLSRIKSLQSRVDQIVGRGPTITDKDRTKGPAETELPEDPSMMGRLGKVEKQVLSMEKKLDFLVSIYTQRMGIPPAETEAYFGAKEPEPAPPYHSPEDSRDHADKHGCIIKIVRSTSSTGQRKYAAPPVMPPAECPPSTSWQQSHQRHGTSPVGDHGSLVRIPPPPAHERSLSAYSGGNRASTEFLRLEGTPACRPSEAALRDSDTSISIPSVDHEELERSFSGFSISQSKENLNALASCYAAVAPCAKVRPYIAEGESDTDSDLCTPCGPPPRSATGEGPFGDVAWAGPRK
KCNQ2 enhance: potentiators of rat KCNQ2 potassium channel; CHO-K1 KCNQ2, FluxOR thallium flux fluorescence; stronger effect = higher value; hit rate 0.54% among 310,000; AID 2239; O88943; B-score at 10 µM;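 active means fluorescence ratio B-score at least 3 SD of library B-scores, with initial fluorescence B-score within 3 of them, cut at about 5.3 in these data; same plate scores as AID 2156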;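 further: B-score of peak minus minimum over baseline fluorescence ratio after K+ and Tl+ stimulus; positive B-score means potentiation of KCNQ2 with more thallium influx and brighter signal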
Kir21 conf inh: confirmation of mouse Kir2.1 potassium channel inhibitors; Kir2.1-expressing cells, FluxOR thallium flux fluorescence; stronger effect = lower value; shares compounds with KCNQ2 enhance; Tl flux remaining, % of negative control (stronger effect = lower value), % at 10 µM; hit rate 41% among 2,300;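 active means Primary-screen hit whose thallium flux fell at least 3 control SD below untreated wells in both duplicates, with normal baseline fluorescence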;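 further: 0% = blank wells without stimulus and 100% = stimulated no-compound controls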
HEK293 Tl flux: counter-screen for Kir2.1 inhibitors: effect in parental HEK293 cells; shares compounds with KCNQ2 enhance; hit rate 19% among 2,300; AID 2105; FluxOR signal as % of negative control (100 = no effect), % at 10 µM; FluxOR thallium flux fluorescence; 0% = unstimulated blank wells;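 active means dye signal at least 3 control SD above or below untreated wells in both duplicates, raw fluorescence within 3, either direction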;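 further: percent is based on the flux ratio of peak minus minimum fluorescence over baseline F0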
CHO-K1 Tl ctr: alters thallium flux in parental CHO-K1 cells, KCNQ2 counter-screen; shares compounds with KCNQ2 enhance; FluxOR thallium flux fluorescence; zero = vehicle mean+3SD, 100% = vehicle-minus-blank window; activity increase over 3SD of controls, % at 10 µM; hit rate 43% among 1,200;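 active means signal rise of at least 3 SD above the untreated control mean, in both duplicate wells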;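 further: counter screen of KCNQ2 potentiator hits so any rise reflects channel-independent effects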
KCNQ1 sel pot: tests whether KCNQ2 potentiators also act on human KCNQ1; shares compounds with KCNQ2 enhance; CHO KCNQ1 stable, FluxOR thallium flux fluorescence; beyond 3SD, as % of vehicle-control signal; activation over 3SD threshold, % at 10 µM; hit rate 28% among 1,200;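 active means fluorescence ratio rise of at least 3 SD of vehicle wells above their mean, in both replicate wells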;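 further: 0% = vehicle mean plus 3 SD and 100% = vehicle minus unstimulated blank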
KCNQ2 pot conf: confirmation of rat KCNQ2 potassium channel potentiators | potentiation, less the hit threshold, % at 10 µM | shares compounds with KCNQ2 enhance | hit rate 68% among 1,200 | CHO-KCNQ2 cells, FluxOR thallium flux fluorescence;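 active means fluorescence ratio rising 3 SD or more over the vehicle control mean in both replicates, plus primary screen hit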;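 further: peak minus minimum thallium fluorescence divided by baseline after K/Tl stimulus; 0% = vehicle mean plus 3 SD and 100% = vehicle minus unstimulated blank difference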
Kir2-1 sel: tests whether KCNQ2 potentiators also affect mouse Kir2.1 | shares compounds with KCNQ2 enhance | HEK293 Kir2.1, FluxOR thallium flux fluorescence | activity over 3SD threshold, % at 10 µM | hit rate 2% among 1,200;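 active means fluorescence ratio rise of at least 3 SD above the vehicle-control mean, seen in both replicates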;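 further: 0% = vehicle mean plus 3 SD and 100% = vehicle minus no-stimulus blank window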
KCNQ2 W236L MoA: rat KCNQ2 W236L mutant potentiation by KCNQ2 potentiators; CHO KCNQ2-W236L, automated patch clamp current; current increase over 3SD of negative controls (%), stronger effect = higher value, % at 25 µM; hit rate 10% among 940; shares compounds with KCNQ2 enhance; AID 2558;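 active means current increase at least 3 SD of the untreated controls above them in both duplicate recordings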
Active calls of the source: *; i = inactive; . = no result given.

SMILES	KCNQ2 block	KCNQ2 enhance	Kir21 conf inh	HEK293 Tl flux	others
O=C(NN1C(=O)C2C3C=CC(C3)C2C1=O)c1ccncc1 (centres undefined)	i	0.29	.	.
Cc1ccc(C(=O)Nn2c(N)c(S(=O)(=O)c3ccc(C)cc3)c3nc4ccccc4nc32)cc1	i	0.47	.	.
COc1ccccc1CNC(=O)c1cc(S(=O)(=O)N2CCCCC2)c[nH]1	i	.	.	.
Cc1occc1C(=O)NNC(=S)NC(=O)COc1ccc(Cl)cc1Cl	i	9.5*	i	149%*	CHO-K1 Tl ctr=-18;KCNQ1 sel pot=93*;KCNQ2 pot conf=6.5*;Kir2-1 sel=-25;KCNQ2 W236L MoA=i
COc1ccc(NC(=O)COc2cccc3c2CCN(Cc2cccnc2)C3=O)c(OC)c1	i	.	.	.
O=C(O)CCSc1ncnc2sc(-c3ccccc3)cc12	i	9.6*	i	198%*	CHO-K1 Tl ctr=17*;KCNQ1 sel pot=3.1*;KCNQ2 pot conf=33*;Kir2-1 sel=-21;KCNQ2 W236L MoA=16%*
CCC(=O)N(CCC(c1ccco1)c1ccccc1OC)Cc1cccs1 (centres undefined)	i	.	.	.
O=C1CC(N2CCN(Cc3ccccc3)CC2)C(=O)N1CCc1ccccc1 (centres undefined)	i	0.92	.	.
Cc1cccn2c(/C=N/OCc3cccc(F)c3)c(-c3ccc(Cl)cc3)nc12	i	.	.	.
CCCC(=O)Nc1cc(C(=O)O)ccc1Sc1ccccc1	i	0.02	.	.
Cc1coc2cc3oc(=O)c(CCC(=O)NCC(=O)O)c(C)c3cc12	i	0.69	.	.
O=C(c1cc(COc2ccc3c(c2)CCCC3)on1)N1CCCC1	i	1.1	i	i
Cc1ccc(S(=O)(=O)N2CCCC2C(=O)Nc2nc3ccccc3s2)cc1 (centres undefined)	i	.	.	.
Cc1ccc(-n2nc3c(=O)n(CC(=O)NCCc4ccccc4C)nc(C)c3c2C)cc1	i	.	.	.
O=C(NN1C(=O)C2C(c3ccccc3)C=CC(c3ccccc3)C2C1=O)c1ccncc1 (centres undefined)	i	6.5*	i	i	CHO-K1 Tl ctr=-1;KCNQ1 sel pot=-7;KCNQ2 pot conf=72*;Kir2-1 sel=-41;KCNQ2 W236L MoA=i
O=C(NC(=S)Nc1cccc2cc(O)ccc12)c1ccccc1Br	i	.	.	.
Cc1c(Cl)cccc1NC(=O)C1COc2ccccc2O1 (centres undefined)	i	.	.	.
COc1ccc(-c2csc(NC(=S)NC(=O)c3cccs3)n2)cc1Br	i	7.1*	i	70%*	CHO-K1 Tl ctr=-5;KCNQ1 sel pot=-16;KCNQ2 pot conf=-2;Kir2-1 sel=-35
CCN(CCCn1c(=S)[nH]c2ncccc2c1=O)c1ccccc1	i	19*	i	i	CHO-K1 Tl ctr=-20;KCNQ1 sel pot=-39;KCNQ2 pot conf=14*;Kir2-1 sel=-25;KCNQ2 W236L MoA=i
CCCCCCCCCCOC(=O)Cn1c(COc2ccc(OC)cc2)[n+](C)c2ccccc21	i	1.6	i	i
CC1CCN(C(=O)CSc2nnc3ccc(-c4cccnc4)nn23)CC1	i	.	.	.
CCCc1cc(C(=O)N(C)CC(=O)Nc2ccc(OCC)c(OCC)c2)sc1C	i	0.83	.	.
COc1ccc(Br)cc1CSC(=N)N	i	0.16	.	.
c1ccc(Oc2cnc3ccccc3n2)cc1	i	2.2	.	.
